What all share (experiment): Primary Screen for Target Class Profiling of Small Molecule Inhibitors of Methyltransferases
Test [1] has as its target Catechol O-methyltransferase (Homo sapiens) (UniProt P21964). The settings on record: purified enzyme, MTase-Glo SAH luminescence; activity change, negative = inhibition: at 40 µM, stronger effect = lower value; outcome: 40 uM. In short, it runs like this: (§1)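 Each enzyme was assayed with SAM and its substrate. SAH formation detected by MTase-Glo luminescence; single-point 40 uM screen[…].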

Test [2] deals with Glycine N-methyltransferase (Homo sapiens) (UniProt Q14749). The settings on record: purified enzyme, MTase-Glo SAH luminescence; measured here: GNMT inhibition; at 40 µM; stronger effect = lower value. An outline of the steps: as §1
Test [3] concerns the target Guanidinoacetate N-methyltransferase (Homo sapiens) (UniProt Q14353). The following applies: purified enzyme, MTase-Glo SAH luminescence; measured here: GAMT inhibition; at 40 µM; stronger effect = lower value. An outline of the steps: as §1
Test [4] concerns the target Histamine N-methyltransferase (Homo sapiens) (UniProt P50135). The settings on record: purified enzyme, MTase-Glo SAH luminescence; measured here: HNMT inhibition; at 40 µM; stronger effect = lower value. In short, it runs like this:
as §1

For test [5], the target named is Nicotinamide N-methyltransferase (Homo sapiens) (UniProt P40261). The settings on record: purified enzyme, MTase-Glo SAH luminescence; measured here: NNMT inhibition; at 40 µM; stronger effect = lower value. An outline of the steps:
as §1

Test [6] addresses Phenylethanolamine N-methyltransferase (Homo sapiens) (UniProt P11086). The settings on record: purified enzyme, MTase-Glo SAH luminescence; measured here: PNMT inhibition; at 40 µM; stronger effect = lower value. In short, it runs like this:
as §1

In all, about 25,000 compounds went through this assay and about 970 (3.9%) were called active. Another 8% or so got no clear call; they are omitted. No rule for the calls is given here. This excerpt belongs to a sample that is enriched for actives.
% is scaled to controls: 0 for no effect and ±100 for the full control effect.

Chain of Catechol O-methyltransferase (Homo sapiens) (P21964 whole entry, looked up): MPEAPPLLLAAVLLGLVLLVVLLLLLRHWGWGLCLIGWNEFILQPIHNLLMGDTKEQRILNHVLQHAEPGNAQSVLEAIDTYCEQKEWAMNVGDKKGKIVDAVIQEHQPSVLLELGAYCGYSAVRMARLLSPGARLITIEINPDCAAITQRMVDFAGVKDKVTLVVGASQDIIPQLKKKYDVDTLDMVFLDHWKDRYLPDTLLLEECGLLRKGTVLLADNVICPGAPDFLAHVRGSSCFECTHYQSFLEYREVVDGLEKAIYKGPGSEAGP
Chain of Glycine N-methyltransferase (Homo sapiens) (Q14749 whole entry, looked up): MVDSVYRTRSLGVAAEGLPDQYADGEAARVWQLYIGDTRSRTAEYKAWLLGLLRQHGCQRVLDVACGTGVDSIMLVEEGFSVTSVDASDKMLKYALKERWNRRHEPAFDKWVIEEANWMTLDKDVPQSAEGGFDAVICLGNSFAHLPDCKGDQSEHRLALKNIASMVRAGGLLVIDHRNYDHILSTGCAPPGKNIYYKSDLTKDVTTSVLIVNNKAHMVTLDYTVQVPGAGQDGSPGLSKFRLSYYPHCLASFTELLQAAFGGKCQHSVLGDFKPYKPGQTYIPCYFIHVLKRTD
Chain of Nicotinamide N-methyltransferase (Homo sapiens) (P40261 whole entry, looked up): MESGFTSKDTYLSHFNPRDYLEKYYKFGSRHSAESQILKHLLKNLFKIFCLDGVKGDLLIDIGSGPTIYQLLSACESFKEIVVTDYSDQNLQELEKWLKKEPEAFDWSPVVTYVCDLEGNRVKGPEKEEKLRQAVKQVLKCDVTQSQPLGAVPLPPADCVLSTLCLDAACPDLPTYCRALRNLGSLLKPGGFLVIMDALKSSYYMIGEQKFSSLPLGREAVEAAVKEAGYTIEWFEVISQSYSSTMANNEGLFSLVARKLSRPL
Chain of Phenylethanolamine N-methyltransferase (Homo sapiens) (P11086 whole entry, looked up): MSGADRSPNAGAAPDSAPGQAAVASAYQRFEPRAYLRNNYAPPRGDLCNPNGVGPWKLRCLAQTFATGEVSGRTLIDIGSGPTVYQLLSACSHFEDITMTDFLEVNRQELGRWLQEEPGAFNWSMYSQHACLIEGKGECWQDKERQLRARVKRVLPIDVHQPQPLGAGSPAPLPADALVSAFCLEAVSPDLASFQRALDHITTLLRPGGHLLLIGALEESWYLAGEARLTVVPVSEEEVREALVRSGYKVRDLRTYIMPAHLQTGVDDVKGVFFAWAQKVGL
Chain of Histamine N-methyltransferase (Homo sapiens) (P50135 whole entry, looked up): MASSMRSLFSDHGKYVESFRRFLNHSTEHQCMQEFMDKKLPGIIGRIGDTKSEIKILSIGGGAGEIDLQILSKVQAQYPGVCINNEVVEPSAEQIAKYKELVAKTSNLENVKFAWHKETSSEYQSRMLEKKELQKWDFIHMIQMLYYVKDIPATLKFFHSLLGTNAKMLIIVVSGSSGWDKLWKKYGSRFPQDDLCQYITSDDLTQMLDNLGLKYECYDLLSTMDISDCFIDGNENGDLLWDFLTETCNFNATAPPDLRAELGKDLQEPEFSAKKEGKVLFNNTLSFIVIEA

As for `C=CCn1c(=O)c2ccc(C(=O)NC(C)C)cc2n2c(=O)n(CC(=O)NCc3ccccc3)nc12`, the activity change, negative = inhibition is 0.329% (inactive) in test [1]; 7.7% in test [2]; 1.61% in test [3]; 12.5% in test [4]; 0.93% in test [5]; 4.28% in test [6].
Turning to `CCc1ccc(NS(=O)(=O)c2cc3c(cc2C)n(C)c(=O)n3C)cc1`, the activity change, negative = inhibition in test [1] is 6.7% (inactive); in test [2], 2.79%; in test [3] it was 0%; in test [4], 1.74%; in test [5], -13.9%; in test [6], -1.81%.
Consider `CC(C)n1c(=O)c2ccc(C(=O)NC3CCCCC3)cc2n2c(=O)n(CC(=O)NC3CCCCC3)nc12`, for which the activity change, negative = inhibition is -2.65% (inactive) in test [1]; -0.578% in test [2]; -0.047% in test [3]; 2.13% in test [4]; -1.76% in test [5]; -1.89% in test [6].
For the molecule `Nc1ccc2c3c(cccc13)C(=O)NC2=O`, the activity change, negative = inhibition in test [1] was -69.4% (active); in test [2], -41.1%; in test [3] it was -13%; in test [4], -8.7%; in test [5] it was -18.3%; in test [6] it was -8.01%.
Turning to `Cc1ccc(OCCC2CCN(C(=O)Cn3cnc4c3c(=O)n(C)c(=O)n4C)C2)cc1` (stereo not given), the activity change, negative = inhibition in test [1] was -5.48% (inactive); in test [2], -7.34%; in test [3] it was -5.09%; in test [4], -2.32%; in test [5] it was -21%; in test [6] it was -7.16%.
Take `CC1(C(=O)NC2CCCC2)Cn2c(cc3ccccc32)C(=O)N1c1ccc(F)cc1` (stereo not given): the activity change, negative = inhibition in test [1] is 1% (inactive); in test [2], 0.736%; in test [3] it was 0%; in test [4], 3.74%; in test [5], 5.9%; in test [6], 0.017%.
As to `O=C(C1CCCC1)N1CCCC(c2noc(COc3ccccc3)n2)C1` (stereo not given), the activity change, negative = inhibition in test [1] is -7.8% (inactive); in test [2] it was -8.83%; in test [3] it was -9.57%; in test [4] it was -5.83%; in test [5], -18.3%; in test [6], -10.2%.
Consider `CC(C)c1nccn1CCCNc1nc(-c2ccncc2)nc2c1cnn2C`, for which the activity change, negative = inhibition is -44.5% (active) in test [1]; -59.1% in test [2]; -50.1% in test [3]; -86% in test [4]; -53% in test [5]; -25.5% in test [6].
As to `COc1ccccc1NC(=O)CSc1nnc2[nH]c(=O)c(C(C)(C)C)nn12`, the activity change, negative = inhibition in test [1] is 9.13% (inactive); in test [2] it was 7.62%; in test [3], 0%; in test [4], 5.75%; in test [5], -0.804%; in test [6], -8.39%.
In the case of `COc1ccc2cc3n(c2c1)CC(C)(C(=O)NC1CCCC1)N(CCc1ccc(SC)cc1)C3=O` (stereo not given), the activity change, negative = inhibition was -1.16% (inactive) in test [1]; 0.148% in test [2]; 0% in test [3]; 3.11% in test [4]; -0.661% in test [5]; -4.18% in test [6].
Take `CCC(C)N1Cc2cc(NC(=O)c3ccc([N+](=O)[O-])cc3)ccc2OCC1=O` (stereo not given): the activity change, negative = inhibition in test [1] is -3.17% (inactive); in test [2] it was -7.2%; in test [3] it was -10.5%; in test [4], -3.63%; in test [5], -19.6%; in test [6], -7.68%.
On to `C[C@@H]1C[C@H]2O[C@@]3(O[C@@H]2C(C)(C)O)C(O)[C@@]2(C)C4CCC5C(C)(C)[C@@H](O[C@H]6OC[C@H](O)[C@@H](O)[C@@H]6O)CC[C@@]56C[C@@]46CC[C@]2(C)C13` (stereo not given in full), for which the activity change, negative = inhibition in test [1] was -3.8% (inactive); in test [2], 0%; in test [3], -1.51%; in test [4] it was -4.39%; in test [5], -13.7%; in test [6], -0.709%.
`COC(=O)c1ncn2c1C(=O)N(Cc1ccc(OC)cc1)C(C)(C(=O)NCc1ccccc1)C2` (stereo not given): the activity change, negative = inhibition in test [1] is -12.8% (inactive); in test [2], -10.1%; in test [3], -0.727%; in test [4], -7.43%; in test [5] it was -6.98%; in test [6] it was -9.09%.
With `Cc1cc(Cl)ccc1OCC(=O)N1CC(CO)C2(CCNCC2)C1` (stereo not given), the activity change, negative = inhibition is 2.63% (inactive) in test [1]; -0.912% in test [2]; -2.42% in test [3]; -7.34% in test [4]; 1.44% in test [5]; 4.28% in test [6].
On to `CCOC(=O)c1cc2n(n1)CC(C)(C(=O)NC1CCCC1)N(c1ccc(C)cc1)C2=O` (stereo not given), for which the activity change, negative = inhibition in test [1] was 2.4% (inactive); in test [2], -0.39%; in test [3], 4.54%; in test [4], 3.6%; in test [5] it was -0.074%; in test [6], 2.88%.
Take `CCC(C)C(=O)OC1C(C)C2(O)C(C=C(CO)CC3(O)C(=O)C(C)=CC32)C2C(C)(C)C12OC(=O)C(C)C` (stereo not given): the activity change, negative = inhibition was -2.75% (inactive) in test [1]; -4.22% in test [2]; -5.2% in test [3]; -3.1% in test [4]; -15.7% in test [5]; -0.901% in test [6].
Regarding `O=c1c2ccccc2n2c(=O)n(Cc3ccccc3)nc2n1Cc1ccc(F)cc1`, the activity change, negative = inhibition in test [1] is 6.23% (inactive); in test [2] it was 9.17%; in test [3], 3.06%; in test [4], 12.4%; in test [5] it was 6.51%; in test [6] it was 5.22%.
Consider `CN(CCCNC(=O)CCCc1nnc2n3nc(-c4ccccc4)nc3c3ccccc3n12)Cc1ccccc1`, for which the activity change, negative = inhibition in test [1] is -4.54% (active); in test [2], -16.6%; in test [3], 1.44%; in test [4], -57.9%; in test [5], 0.458%; in test [6], -4.78%.
Regarding `CCCn1c(=O)c2ccc(C(=O)NC3CCCC3)cc2n2c(=O)n(Cc3ccc(F)cc3Cl)nc12`, the activity change, negative = inhibition in test [1] is -1.77% (inactive); in test [2], -1.81%; in test [3], -0.898%; in test [4], 5.95%; in test [5], -5.65%; in test [6], -1.78%.
Take `CN1C(=O)C2(CCN(Cc3cccn3C)C2)c2ccccc21` (stereo not given): the activity change, negative = inhibition in test [1] is -4.01% (inactive); in test [2], -11.7%; in test [3], -5.16%; in test [4] it was -17.5%; in test [5], -15.9%; in test [6], -0.794%.
On to `COc1ccccc1CCN1C(=O)c2ccc(-c3ccco3)n2CC1(C)C(=O)NC1CCCCCC1` (stereo not given), for which the activity change, negative = inhibition in test [1] was -0.859% (inactive); in test [2], -4.07%; in test [3], 0%; in test [4], -1.27%; in test [5] it was -3.86%; in test [6] it was -2.83%.
Take `COc1cccc(S(=O)(=O)N2CCC([C@H]3[C@@H](OC)C(=O)N3C(C)C)CC2)c1`: the activity change, negative = inhibition in test [1] was -16.7% (inactive); in test [2] it was -11%; in test [3], -0.234%; in test [4] it was -8.83%; in test [5], -11.7%; in test [6], -7.58%.
As for `CCC(CC)C(=O)NC[C@H]1O[C@@H](CC(=O)N2CCC(C)CC2)[C@H](O)[C@@H]1O`, the activity change, negative = inhibition was 0.159% (inactive) in test [1]; -5.41% in test [2]; -3.2% in test [3]; 0.02% in test [4]; -4.29% in test [5]; -0.431% in test [6].
On to `O=C(c1coc(CN2CCN(C/C=C/c3ccccc3)CC2)n1)N1CCC[C@H]1CO`, for which the activity change, negative = inhibition is 1.4% (inactive) in test [1]; -0.744% in test [2]; 2.52% in test [3]; 0.892% in test [4]; -2.33% in test [5]; 15.6% in test [6].
Consider `COc1cccc(C(=O)N(CC(C)C)CC2CN(C(=O)Nc3ccccc3)CCO2)c1` (stereo not given), for which the activity change, negative = inhibition is -3.51% (inactive) in test [1]; -5.73% in test [2]; -3.93% in test [3]; -3.02% in test [4]; -7.14% in test [5]; 0.149% in test [6].

(Values after PubChem BioAssay AID1745853 (National Center for Advancing Translational Sciences (NCATS), 2022).)
